The list is not random: actives were taken first. Their share in the collection is about 2.6%.
APOBEC3A inh: APOBEC3A ssDNA deaminase inhibitors, primary screen, selectivity assay for APOBEC3G inhibitor project, biochemical, FAM/TAMRA oligo cleavage fluorescence; AID 493011, 2011; inhibition, % at 20 µM; recombinant A3A, FAM/TAMRA ssDNA deamination fluorescence; DNA dC->dU-editing enzyme APOBEC-3A (Homo sapiens), P31941; 330,000 compounds, 0.41% hits;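 active = at least 40% inhibition at 20 µM here, with at most 30% in a related deaminase screen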
Target sequence (P31941 whole entry, looked up): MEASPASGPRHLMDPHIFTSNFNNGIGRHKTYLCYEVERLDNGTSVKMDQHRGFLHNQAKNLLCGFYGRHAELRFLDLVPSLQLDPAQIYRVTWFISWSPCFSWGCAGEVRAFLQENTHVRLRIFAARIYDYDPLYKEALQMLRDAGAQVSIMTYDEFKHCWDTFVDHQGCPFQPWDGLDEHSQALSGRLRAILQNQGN
eIF4H inh: human eIF4H binding inhibitors, primary screen, translation initiation inhibitor project, biochemical, uHTS, fluorescence polarization; Eukaryotic translation initiation factor 4H (Homo sapiens), Q15056; inhibition, % at 35 µM; eIF4H fluorescence polarization binding assay; 290,000 compounds, 0.94% hits;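 also: calls also rest on retests at 20 µM and on dose response follow-up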
A3G deaminase: APOBEC3G DNA deaminase inhibitors, primary screen, biochemical, fluorescence, single-stranded DNA substrate, uHTS | recombinant A3G, ssDNA deamination FAM/TAMRA fluorescence | 330,000 compounds, 0.28% hits | inhibition, % at 20 µM;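 active = inhibition of at least 40% at 20 µM, with no more than 30% in the related APOBEC3A deaminase screen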
PHOSPHO1 inh: PubChem AID 1565; 290,000 compounds, 1.1% hits; inhibition, % at 13.3 µM; Phosphoethanolamine/phosphocholine phosphatase (Homo sapiens), Q8TCT1; recombinant PHOSPHO1, absorbance phosphatase assay; in the data active = inhibition above about 60%
PABP1 MLLE inh: inhibitors of PABP1 MLLE–PAM2 peptide binding, primary screen, biochemical, fluorescence polarization, FITC-PAM2, GST-MLLE | Polyadenylate-binding protein 1 (Homo sapiens), P11940 | inhibition, % at 20 µM | 360,000 compounds, 0.36% hits | AID 588489, 2011; in the data active = inhibition above about 35%, passing the limit was not always enough
PABP polyA inh: PABP poly(A) RNA binding inhibitors, primary screen, biochemical, fluorescence polarization, uHTS | AID 2014, 2009 | 290,000 compounds, 1% hits | calls only at 35 µM;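 also: calls also rest on retests at 20 µM and on dose response follow-up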
Numbers stand for hits. Unless noted, no rule for the calls is given here.

CCOc1cccc2sc(NN)nc12 was read as eIF4H inh inactive, PHOSPHO1 inh 60.9, PABP1 MLLE inh inactive and PABP polyA inh inactive.
For CCOc1ccc(NC(=O)CN(C)C(=O)C2CSC3(C)CCC(=O)N23)cc1OCC (centres undefined) the results were APOBEC3A inh inactive, A3G deaminase inactive and PABP1 MLLE inh inactive.
`Cc1ccc(/C=N/NC(=S)N2CCOCC2)cc1` gave APOBEC3A inh inactive, eIF4H inh inactive, A3G deaminase inactive, PHOSPHO1 inh 62, PABP1 MLLE inh inactive and PABP polyA inh inactive.
Screening Cc1ccc(N(CC(=O)NC2CCCCC2)C(=O)CCCC(=O)Nc2ccccn2)cc1 returned APOBEC3A inh inactive, eIF4H inh 79.4, A3G deaminase inactive, PHOSPHO1 inh inactive, PABP1 MLLE inh inactive and PABP polyA inh active.
`CCc1cccc(CC)c1NC(=S)NC(C)c1ccccc1` (centres undefined) gave APOBEC3A inh inactive, eIF4H inh inactive, A3G deaminase inactive, PHOSPHO1 inh inactive, PABP1 MLLE inh inactive and PABP polyA inh inactive.
For Cc1cc(C)c2c(CN(Cc3ccccc3)Cc3ccccc3)cc(=O)oc2c1 the results were PABP1 MLLE inh inactive.
COc1ccc(OCC(=O)Nc2ccc3c(c2)nc(CCN2CCN(C)CC2)n3C)cc1 was read as APOBEC3A inh inactive, eIF4H inh inactive, A3G deaminase inactive, PHOSPHO1 inh 70.1, PABP1 MLLE inh inactive and PABP polyA inh inactive.
For CCOC(=O)N1CCN(C(=O)c2ccc(Cl)c(NC(=O)c3cccs3)c2)CC1 the results were APOBEC3A inh inactive, A3G deaminase inactive and PABP1 MLLE inh inactive.
Screening COc1ccc(C(=O)NCCc2c[nH]c3ccccc23)cc1S(=O)(=O)N1CCOCC1 returned APOBEC3A inh inactive, eIF4H inh inactive, A3G deaminase inactive, PHOSPHO1 inh inactive, PABP1 MLLE inh inactive and PABP polyA inh inactive.
Screening NC(Cc1ccccc1)C(=O)N1CCCCC1 (centres undefined) returned APOBEC3A inh inactive, eIF4H inh inactive, A3G deaminase inactive, PHOSPHO1 inh inactive, PABP1 MLLE inh inactive and PABP polyA inh inactive.
Screening CCN(CC)C(=O)CSc1nc2ccccc2c(=O)n1CC returned APOBEC3A inh inactive, eIF4H inh inactive, A3G deaminase inactive, PHOSPHO1 inh inactive, PABP1 MLLE inh inactive and PABP polyA inh inactive.
CN(C)C1=C(Cl)C(=O)N(c2ccc(Cl)c(Cl)c2)C1=O was read as APOBEC3A inh inactive, eIF4H inh inactive, A3G deaminase inactive, PHOSPHO1 inh inactive, PABP1 MLLE inh inactive and PABP polyA inh active.
For CC1(C)Cc2nc(Cl)c(C(N)=O)cc2CO1 the results were APOBEC3A inh inactive, eIF4H inh inactive, A3G deaminase inactive, PHOSPHO1 inh inactive, PABP1 MLLE inh inactive and PABP polyA inh inactive.
For CCN1CCN(c2ccc(S(=O)(=O)N3CCCCC3)cc2NC(=O)c2ccc(C)c(C)c2)CC1 the results were PABP1 MLLE inh inactive.
Cc1cc(C)c2c(=O)n(CC(=O)NCCCN3CCN(c4ccccc4F)CC3)sc2n1 was read as APOBEC3A inh inactive, eIF4H inh inactive, A3G deaminase 53, PHOSPHO1 inh inactive and PABP polyA inh inactive.
COCCCNC(=S)N(CCO)Cc1cc2cc3c(cc2[nH]c1=O)OCO3 was read as APOBEC3A inh inactive, eIF4H inh inactive, A3G deaminase inactive, PHOSPHO1 inh inactive, PABP1 MLLE inh inactive and PABP polyA inh inactive.
Screening C#CCSc1nc2sc3c(c2c(=O)n1C)CCC3 returned APOBEC3A inh inactive, eIF4H inh 63.2, A3G deaminase inactive, PHOSPHO1 inh inactive, PABP1 MLLE inh inactive and PABP polyA inh active.
NC1=Nc2cccc3cccc1c23 was read as APOBEC3A inh inactive, eIF4H inh inactive, A3G deaminase inactive, PHOSPHO1 inh inactive, PABP1 MLLE inh inactive and PABP polyA inh active.
For COc1ccc(NC(=S)NC(NC(=O)c2ccc(Cl)cc2Cl)C(Cl)(Cl)Cl)c([N+](=O)[O-])c1 (centres undefined) the results were APOBEC3A inh inactive, eIF4H inh inactive, A3G deaminase inactive, PHOSPHO1 inh inactive, PABP1 MLLE inh 36 and PABP polyA inh inactive.
`Cc1cc(=O)[nH]c(N=N/C(=N/Nc2ccccc2C)c2ccccc2)n1` gave APOBEC3A inh inactive, eIF4H inh inactive, A3G deaminase inactive, PHOSPHO1 inh 92, PABP1 MLLE inh inactive and PABP polyA inh inactive.
Screening COc1ccc2cc(C(=O)C3CCCN(Cc4cnc(N5CCOCC5)s4)C3)ccc2c1 (centres undefined) returned APOBEC3A inh inactive, eIF4H inh inactive, A3G deaminase inactive, PHOSPHO1 inh 60, PABP1 MLLE inh inactive and PABP polyA inh inactive.
For O=C(Nc1ccccc1Cl)NC1CCCCCCC1 the results were APOBEC3A inh inactive, eIF4H inh inactive, A3G deaminase inactive, PHOSPHO1 inh inactive, PABP1 MLLE inh inactive and PABP polyA inh inactive.
Cc1nn(C)c(NC(=O)c2ccccc2Cl)c1Br was read as APOBEC3A inh inactive, eIF4H inh inactive, A3G deaminase inactive, PHOSPHO1 inh inactive, PABP1 MLLE inh inactive and PABP polyA inh inactive.
Cc1cc(C)n2nc3ccccc3c2n1 was read as APOBEC3A inh inactive, eIF4H inh inactive, A3G deaminase inactive, PHOSPHO1 inh inactive, PABP1 MLLE inh inactive and PABP polyA inh inactive.
`COc1ccc(C2=NOC(CNC(=S)N3CCOCC3)C2)cc1` (centres undefined) gave APOBEC3A inh inactive, eIF4H inh inactive, A3G deaminase inactive, PHOSPHO1 inh inactive, PABP1 MLLE inh inactive and PABP polyA inh inactive.
For CC(=O)c1cc(-c2ccccc2)[nH]c1N1CCOCC1 the results were APOBEC3A inh inactive, eIF4H inh inactive, A3G deaminase inactive, PHOSPHO1 inh inactive, PABP1 MLLE inh 44.1 and PABP polyA inh inactive.
`COc1ccc(C(=O)N/C(=C\c2ccco2)C(=O)NCc2cccnc2)cc1` gave APOBEC3A inh inactive, eIF4H inh 60.7, A3G deaminase inactive, PHOSPHO1 inh inactive, PABP1 MLLE inh inactive and PABP polyA inh inactive.
`Cn1c(=O)oc2cc(S(=O)(=O)NCc3ccncc3)ccc21` gave APOBEC3A inh inactive, eIF4H inh 72, A3G deaminase inactive, PHOSPHO1 inh inactive, PABP1 MLLE inh inactive and PABP polyA inh active.
N#Cc1c(NC(NC(=O)c2ccco2)C(=O)c2ccccc2)sc2c1CCCC2 (centres undefined) was read as APOBEC3A inh inactive, eIF4H inh inactive, A3G deaminase inactive, PHOSPHO1 inh inactive, PABP1 MLLE inh inactive and PABP polyA inh inactive.

From PubChem
